Inconclusive results are not listed. A call without a number means that no potency is given here. Active and inactive are the calls of the source. Calls come from the whole dose curve; as a rule, active = well fitted inhibition curve with a large enough effect; inconclusive = small, poorly fitted or top-dose-only effect; inactive = flat fitted curve, though single readings scatter.
Potency is the fitted concentration of half-maximal effect.

Sequence of Voltage-gated inwardly rectifying potassium channel KCNH2 (Homo sapiens) (Q12809 whole entry, looked up): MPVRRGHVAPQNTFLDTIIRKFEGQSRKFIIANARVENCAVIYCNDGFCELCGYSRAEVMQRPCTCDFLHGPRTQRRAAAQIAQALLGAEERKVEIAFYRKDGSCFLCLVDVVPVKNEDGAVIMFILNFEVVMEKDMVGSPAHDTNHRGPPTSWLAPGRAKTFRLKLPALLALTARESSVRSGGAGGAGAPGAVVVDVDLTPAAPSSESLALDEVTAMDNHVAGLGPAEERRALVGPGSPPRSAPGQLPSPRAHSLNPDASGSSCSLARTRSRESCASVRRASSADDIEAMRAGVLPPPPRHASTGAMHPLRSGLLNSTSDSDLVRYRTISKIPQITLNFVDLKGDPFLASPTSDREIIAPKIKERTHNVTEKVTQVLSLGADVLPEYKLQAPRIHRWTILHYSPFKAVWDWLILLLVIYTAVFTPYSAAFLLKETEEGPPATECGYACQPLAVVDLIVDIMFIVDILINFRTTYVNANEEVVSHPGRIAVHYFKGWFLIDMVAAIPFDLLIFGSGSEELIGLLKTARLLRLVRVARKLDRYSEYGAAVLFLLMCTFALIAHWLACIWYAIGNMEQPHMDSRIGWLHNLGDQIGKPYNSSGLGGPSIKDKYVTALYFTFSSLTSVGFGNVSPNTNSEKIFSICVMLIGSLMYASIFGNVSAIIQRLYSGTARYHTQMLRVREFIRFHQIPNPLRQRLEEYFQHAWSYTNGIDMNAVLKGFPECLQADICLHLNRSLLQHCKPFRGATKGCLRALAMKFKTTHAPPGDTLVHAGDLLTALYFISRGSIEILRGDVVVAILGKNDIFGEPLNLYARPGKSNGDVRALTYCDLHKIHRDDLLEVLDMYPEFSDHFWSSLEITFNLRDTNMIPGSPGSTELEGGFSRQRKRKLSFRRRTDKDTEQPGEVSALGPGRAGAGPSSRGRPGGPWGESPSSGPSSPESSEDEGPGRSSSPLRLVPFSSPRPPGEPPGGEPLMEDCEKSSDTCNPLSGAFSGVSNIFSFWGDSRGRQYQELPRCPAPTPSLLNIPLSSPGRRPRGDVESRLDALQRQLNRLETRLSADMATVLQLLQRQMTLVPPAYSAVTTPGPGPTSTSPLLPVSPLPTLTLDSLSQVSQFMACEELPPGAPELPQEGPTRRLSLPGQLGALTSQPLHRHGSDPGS

This assay concerns the target Voltage-gated inwardly rectifying potassium channel KCNH2 (Homo sapiens) (UniProt Q12809). In words: qHTS Assay for Small Molecule Inhibitors of the Human hERG Channel Activity (AID 588834).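 Note: lower thallium flux fluorescence means stronger hERG block; nearly all actives have a fitted effect of over 50% in size.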 Conditions: U2OS BacMam hERG, FluxOR thallium flux fluorescence; series mostly up to 46.1 µM. The source says:
NIH Chemical Genomics Center [NCGC]
National Institutes of Environmental Health Sciences [NIEHS]
National Toxicology Program [NTP]
We have developed a 1536-well cell-based assay for quantitative high throughput screening (qHTS) to determine in vitro hERG channel blockage as a measure of cardio toxicity with small molecules. This particular assay uses the U2OS cell line which is derived from human osteosarcoma.
NCGC Assay Protocol Summary:
HERG assay (FluxORTM thallium flux assay) was initially developed by Invitrogen/Molecular Probes, and then miniaturized into 1536-well plate in a homogeneous format by NCGC. This assay measures the activity of potassium channel using thallium dye (FluxOR) flux as surrogate measurement for potassium into the cells with a FDSS-7000 kinetic plate reader (Hamamatsu Corp., Hamamatsu City, Japan). The hERG ion channel is transduced into mammalian cells (U2OS) using a baculovirus (Bacmam) construct harboring the hERG K+ ion channel. So far we screened LOPAC1280 library (Sigma), the NTP collection of 1408 compounds, and the NCGC Pharmaceutical Collection (NPC), in which many well defined HERG blockers are present. The rank order potencies of many of these compounds are similar to that of other HERG assays (membrane potential, Rb+ flux, patch clamp, etc). This quick and homogeneous assay is also found to be sensitive, specific, and robust.
Using the FluxORTM thallium flux assay, the activity of potassium channel using thallium dye (FluxOR) flux as surrogate measurement for potassium into the cells was measured in the U2OS cell line transduced with hERG K+ ion channel using a baculovirus (Bacmam) using Opti-MEM medium (Invitrogen) containing 2% fetal calf serum (FCS, HyCone) following loading buffer addition, compound treatment for around 10 minutes and finally adding stimulation buffer. The assay was performed in black clear Kalypsys 1536-well plates. In the screen, Astemizole was used as positive controls. Library compounds were measured for their ability to cause hERG channel blockage in the cell line, as reflected by a decrease in fluorescence intensity, in a concentration-dependent manner. […] AC50 values were determined from concentration-response data modeled with the standard Hill equation.
qHTS protocol for hERG-U2OS cellular assay
[Step] [Parameter] [Value] [Description]
1. Day 1: Replace medium in 70-80% confluent T225 flask with 2.5 mL of hERG-BacMam virus plus 12.5 mL of phosphate buffered saline (PBS) (corresponding roughly to a multiplicity of infection ratio of 100 virus particles/cell)
2. Incubation: 4 hrs @ room Temperature in Dark
3. Reagent; Remove virus; wash once with 25 ml DPBS
4. Reagent; 35 ml culture medium
5. Incubation; 37 °C overnight
6. Day2: Reagent; 3 uL; 2000 U2OS cells/well
7. Time; 4 hr; 37 °C incubation
8. Loading buffer; 1 uL; 0.7X;
9. Incubation: 1hr @ RT in Dark.
12. Time; 10min; 37 °C incubation
13. Read fluorescence Intensity on FDSS for 10 Sec with 1 sec interval
14. Reagent; 1 uL; stimulation buffer
15. Read fluorescence Intensity on FDSS for 2 min with 1 sec interval
16. Detection; Fluorescence Intensity; FDSS
With `O=C(Nc1ccccc1)Nc1ccccc1`, the Potency entry is “inactive”. Turning to `CC(=O)NCCc1ccc(O)c(O)c1`, the Potency result was “inactive”. Consider `NCCNC(=O)c1ccc(Cl)cc1`, for which the Potency result was “inactive”. Regarding `CN(C)C1C(=O)C(C(N)=O)=C(O)[C@@]2(O)C(=O)C3=C(O)c4c(O)ccc(Cl)c4[C@@H](O)C3C[C@@H]12` (stereo not given in full), the Potency result is “inactive”. Consider `CC(C)(C)[C@]1(O)CCN2CC3c4ccccc4CCc4cccc(c43)[C@@H]2C1` (stereo not given in full), for which the Potency is 2 µM (active). Under `CNC(=O)[C@H]1O[C@@H](n2cnc3c(NCc4ccc(N)cc4)ncnc32)[C@H](O)[C@H]1O` stands “inactive”; under `C[C@H](Cc1ccccc1)Nc1ncnc2c1ncn2[C@@H]1O[C@H](CO)[C@H](O)[C@H]1O`, “inactive”.

Take `Nc1nc(Nc2ccccc2)nc2c1ncn2[C@@H]1O[C@H](CO)[C@H](O)[C@H]1O`: the Potency entry was “inactive”. As to `C[C@H]1CC2[C@@H]3CCC4=CC(=O)C=C[C@]4(C)[C@@]3(Cl)[C@@H](O)C[C@]2(C)[C@@]1(O)C(=O)CO` (stereo not given in full), the Potency entry is “inactive”. Regarding `Cc1ccccc1N1CCN(S(=O)(=O)C[C@]23CCC(CC2NC(=O)[C@@H](N)CCS(C)(=O)=O)C3(C)C)CC1` (stereo not given in full), the Potency entry was “inactive”.

As for `CN1C2CCC1CC(NC(=O)c1nn(C)c3ccccc13)C2` (stereo not given), the Potency result was “inactive”. For the compound `Nc1ncnc2c1nc(Sc1ccc(Cl)cc1)n2[C@H]1O[C@@H]2COP(=O)(O)O[C@H]2[C@@H]1O`, the Potency entry was “inactive”. `CN1C[C@H](C(=O)N[C@]2(C)O[C@@]3(O)C4CCCN4C(=O)[C@H](Cc4ccccc4)N3C2=O)C[C@@H]2c3cccc4[nH]cc(c34)C[C@H]21` (stereo not given in full): the Potency is 11.2 µM (active). As for `NCCCCNS(=O)(=O)c1cccc2c(Cl)cccc12`, the figure is 4.47 µM (active); as for `N.N.N.N.N.N.N.N.N.N.N.N.N.N.O.O.[Cl-].[Cl-].[Cl-].[Cl-].[Cl-].[Cl-].[Ru].[Ru].[Ru]`, “inactive”; as for `NCCC(=O)NCCc1cnc[nH]1`, “inactive”.

For `C[C@]12CCC(=O)C=C1CC[C@@H]1C2[C@@H](O)C[C@@]2(C)[C@H]1CC[C@]2(O)C(=O)CO` (stereo not given in full), the Potency result was “inactive”. As to `CNC(=O)[C@H]1O[C@@H](n2cnc3c(NCc4cccc(I)c4)ncnc32)[C@H](O)[C@H]1O`, the Potency result is “inactive”.

Regarding `CC(=O)[C@@]1(O)CC[C@H]2C3CCC4=CC(=O)CC[C@]4(C)C3CC[C@@]21C` (stereo not given in full), the Potency result is “inactive”. With `CC(C)C[C@H]1C(=O)N2CCCC2[C@]2(O)O[C@](NC(=O)[C@@H]3C=C4c5cccc6[nH]c(Br)c(c56)C[C@H]4N(C)C3)(C(C)C)C(=O)N12` (stereo not given in full), the Potency entry is “inactive”. In the case of `OC[C@H]1O[C@@H](n2cnc3c(N[C@H]4CC5CCC4C5)ncnc32)[C@H](O)[C@@H]1O` (stereo not given in full), the Potency entry was “inactive”. As to `CSc1nc(N)c2ncn([C@@H]3O[C@H](COP(=O)(O)OP(=O)(O)OP(=O)(O)O)[C@H](O)[C@H]3O)c2n1`, the Potency entry is “inactive”. For the compound `C[C@]12C=CC(=O)C=C1CCC1C2=CC[C@]2(C)[C@@H](C(=O)CN3CCN(c4cc(N5CCCC5)nc(N5CCCC5)n4)CC3)CC[C@@H]12` (stereo not given in full), the Potency result was “inactive”.

Regarding `CSc1nc(N)c2ncn([C@@H]3O[C@H](COP(=O)(O)OP(=O)(O)O)[C@H](O)[C@H]3O)c2n1`, the Potency entry was “inactive”. As for `CCCC(=O)NCCc1c2n(c3ccc(OC)cc13)Cc1ccccc1-2`, the entry is “inactive”; as for `CCSC(N)=Nc1ccc(C(F)(F)F)cc1`, “inactive”; as for `O=C(Cc1ccc(Cl)c(Cl)c1)OCCN1CCCC1`, “inactive”.

On to `OC[C@H]1O[C@@H](n2cnc3c(NC4CCCC4)ncnc32)[C@H](O)[C@H]1O`, for which the Potency entry was “inactive”. As for `NC(=O)C1=CN(C2OC(COP(=O)(O)OP(=O)(O)OC[C@H]3O[C@@H](n4cnc5c(N)ncnc54)[C@H](OP(=O)(O)O)[C@H]3O)C(O)C2O)C=CC1` (stereo not given in full), the entry is “inactive”. Take `Nc1ncnc2c1ncn2[C@@H]1O[C@H](C(=O)NC2CC2)[C@H](O)[C@H]1O`: the Potency result is “inactive”.

Turning to `C[C@@H]1[C@H](O)[C@@H](C)/C=C/C=C/C=C/C=C/C=C/C=C/C=C/[C@H](O[C@@H]2O[C@H](C)[C@@H](O)[C@H](N)[C@@H]2O)C[C@@H]2O[C@](O)(C[C@@H](O)C[C@@H](O)[C@H](O)CC[C@@H](O)C[C@@H](O)CC(=O)O[C@H]1C)C[C@H](O)[C@H]2C(=O)O`, the Potency result is “inactive”. As for `CN1CCc2cc(Cl)c(O)cc2C(c2ccccc2)C1` (stereo not given), the figure is 10 µM (active). Turning to `CC(C)C1NC(=O)[C@H](CCCCN)NC(=O)[C@@H](Cc2c[nH]c3ccccc23)NC(=O)[C@H](Cc2ccc(O)cc2)NC(=O)[C@H](C)N(C)C(=O)[C@H](Cc2ccccc2)NC1=O` (stereo not given in full), the Potency result was “inactive”.

As to `OC[C@H]1O[C@@H](n2cnc3c(Nc4ccccc4)ncnc32)[C@H](O)[C@H]1O`, the Potency result is “inactive”.

In the case of `Cc1cn([C@H]2C[C@@H](N=[N+]=[N-])[C@@H](CO)O2)c(=O)[nH]c1=O`, the Potency entry was “inactive”. Turning to `CNc1ncnc2c1ncn2[C@@H]1O[C@H](CO)[C@H](O)[C@H]1O`, the Potency result is “inactive”. On to `COc1cc(=O)n(C)c2c(OCC(O)C(C)(C)O)cccc12` (stereo not given), for which the Potency result is “inactive”. Under `COc1c2c(nc3ccccc13)OC(C(C)(O)CO)C2` (stereo not given) stands “inactive”; under `CC(N)=NCCCC(N)C(=O)O` (stereo not given), “inactive”; under `O=C(O)CC[C@H](NC(=O)c1ccccc1C(=O)O)C(=O)O`, “inactive”.

These data come from PubChem BioAssay (NCATS).
